This is an account of results in PubChem BioAssay (NCI).

Structures are written as SMILES. The panel holds about 83,000 compounds, 20% with a hit somewhere; the sample as a whole holds those more often.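 Values shown are percent growth following 48 h exposure of cells in 96-well plates to a single concentration of compound; below 10 was considered active.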 The source made the active and inactive calls.

The experiment has as its system OVCAR-4 ovarian. Nature of the experiment: NCI-60 one-dose screen, 48 h (100 = growth as untreated, 0 = no growth, -100 = all killed). The following applies: 10 µM.
On to `O=C(CCCCCCSc1nc(-c2ccc(Cl)cc2)cc(-c2ccc(Cl)cc2)n1)NO`, for which the growth is 35.9% (inactive).

For `O=C1CC(C(F)(F)F)Cc2nc3ccc(Br)cc3cc21` (configuration not stated), the growth is 74.6% (inactive).

For `COc1ccc(C2NC(=O)C(C#N)c3c2sc2c(F)cccc32)cc1` (configuration not stated), the growth was 71.4% (inactive).

Regarding `CCCCCn1sc(=O)n(Cc2ccc(CNC(=O)OCc3ccc4cccc(O)c4n3)cc2)c1=O`, the growth is -50.6% (active).

On to `O=[N+]([O-])c1cccc(N=NNc2cccc([N+](=O)[O-])c2)c1`, for which the growth was 88.7% (inactive).

For the molecule `CCN(CC)CCCOc1ccc2c(c1)O/C(=C\c1cccc(OC)c1)C2=O`, the growth is 94.2% (inactive).

Take `O=C(OCc1ccc2c(Cl)cc(Cl)c(O)c2n1)N1CCNCC1`: the growth was 23.4% (inactive).

In the case of `C=CCCCCOc1ccccc1-c1cnc(OCCCCC=C)n1C`, the growth was 97.9% (inactive).

`CSc1nc(=S)c2nc(SC)n(-c3ccccc3)c2[nH]1`: the growth is 104% (inactive).

As for `CC1Cc2c(Cl)ncnc2N(C)c2ccc(O)cc21` (configuration not stated), the growth is 27% (inactive).

In the case of `Nc1nc(Nc2ccccc2)c2ncn(Cc3ccc4c(c3)OCO4)c2n1`, the growth is 66.9% (inactive).

For `COc1ccc(-c2cc(-c3ccc(Cl)cc3)nc(SCCCCCCC(=O)NO)n2)cc1`, the growth was 56.5% (inactive).

Regarding `COc1ccc(C(=O)CSc2nccc(Nc3ccc(C(=O)O)cc3)n2)cc1`, the growth is 108% (inactive).

As for `CC1(C)OC2[C@@H](CNC(=O)NC(=O)NC(=O)CI)O[C@@H](n3cnc4c(NC(=O)Nc5ccccc5)ncnc43)[C@H]2O1` (some centres not stated), the growth is 73.5% (inactive).

Turning to `Cn1cc(-c2noc(-c3cn(C)c4ncc(F)cc34)n2)c2cc(Cl)ccc21`, the growth was -50.6% (active).

Turning to `COCCCNc1nc(NC(=O)c2cc(Br)cc(C(F)(F)F)c2)cc(-c2cccnc2)n1`, the growth is 92.3% (inactive).

`O=C(NCCCNC(=O)OCc1ccc2cccc(O)c2n1)OCc1ccc2cccc(O)c2n1`: the growth was 39.2% (inactive).

`COc1cccc(-c2[nH]c(=S)ncc2C(=O)c2ccccc2)c1`: the growth was 94.9% (inactive).

`CCN(CCO)CCC(=O)c1ccc([N+](=O)[O-])cc1`: the growth was 103% (inactive).

On to `Cc1ccc(N)c(O)c1`, for which the growth is 84.2% (inactive).

On to `CC(C)C1=NOC(=O)C1=Cc1cn(-c2ccccc2)nc1-c1ccc(Br)cc1`, for which the growth was 98.8% (inactive).

Turning to `Cc1cc[n+](CCCCCCCCCC[n+]2ccc(C)cc2)cc1`, the growth was 99.4% (inactive).

For the molecule `C[C@@H](NC(=O)[C@@H](CC(=O)N1CCC(N2CCCCC2)CC1)N1C(=O)[C@@H](N2C(=O)OC[C@@H]2c2ccccc2)[C@H]1/C=C/c1cccc(Cl)c1)c1ccccc1`, the growth is 78.6% (inactive).

For `C/C=C/C1OC23CCCCC2C(C#N)(C(=N)O3)C1(C#N)C#N` (configuration not stated), the growth was 95% (inactive).

For `CCCOc1ccc(-c2nc(-c3ccc(N)cc3)cs2)cc1`, the growth is 100% (inactive).

For `Cc1ccccc1OC(=O)c1cccc(Cl)c1`, the growth was 112% (inactive).

As to `CC(C)c1ccc(C(=O)Nc2nc3ccc(O)cc3s2)cc1`, the growth is 33.9% (inactive).

As for `COc1cc(-c2nc(SCCC(C)C)nc(Nc3ccc(S(N)(=O)=O)cc3)c2C#N)cc(OC)c1OC`, the growth was 19.8% (inactive).

Consider `O=C(CSc1nc2ccc([N+](=O)[O-])cc2[nH]1)Nc1cccc(Cl)c1`, for which the growth was 2.46% (active).

For `COc1ccc2nc3cc(Cl)ccc3c(Nc3ccc(O)cc3)c2c1`, the growth was 90.4% (inactive).

Regarding `O=C(OCc1ccc2c(Cl)cc(Cl)c(O)c2n1)N1CCN(C(=O)c2cc3cc(F)ccc3[nH]2)CC1`, the growth was 40% (inactive).

Turning to `COc1ccc(C(C(=O)O)c2ccc(OC)cc2)cc1`, the growth is 103% (inactive).

`O=C1COCCN1c1ccc(NCc2cn(Cc3ccc(F)cc3)c3ccccc23)cc1`: the growth was -6.07% (active).

On to `O=C(Nc1cc(-c2cccnc2)nc(NCCCN2CCOCC2)n1)c1cc(Br)cc(C(F)(F)F)c1`, for which the growth was 62.2% (inactive).

With `CS(=O)(=O)c1cccnn1`, the growth is 80.9% (inactive).

Consider `C[C@]12CCc3c(ccc4cc(O)ccc34)[C@@H]1CC[C@H]2O`, for which the growth was 96.1% (inactive).

`CN(Cc1cccc(C(F)(F)F)c1)C(=O)[C@@H](CC(=O)N1CCC(N2CCCCC2)CC1)N1C(=O)[C@@H](N2C(=O)OC[C@@H]2c2ccccc2)[C@H]1/C=C/c1ccccc1`: the growth is 74.2% (inactive).
